Screening results from PubChem BioAssay.
POLB inh: blocks human DNA polymerase beta activity | P06746 | Pol beta primer extension/strand displacement, fluorescence kinetic | Potency, µM (series often up to 114 µM), without a hit: top-dose activity change, negative = inhibition, actives largely listed as inhibitors | hit rate 1.3% among 340,000 | AID 485314; also: potency is read from the fitted curve at half-maximal effect; % is scaled to controls: 0 for no effect and ±100 for the full control effect
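Enzyme-only controls used 10 nM Pol beta; buffer lacking enzyme served as negative control. Compound preincubated 15 min, then 50 nM substrate added; 0 and 10 min reads at room temperature.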
FEN1 inhibitor: blocks human flap endonuclease 1. P39748. Recombinant FEN1 flap cleavage, fluorescence, 15 min. Potency, µM (series often up to 114 µM), inactives show top-dose activity change, negative = inhibition, hits mostly inhibitors. hit rate 0.35% among 390,000. AID 588795; also: potency is read from the fitted curve at half-maximal effect; % is scaled to controls: 0 for no effect and ±100 for the full control effect; nearly all actives have a fitted effect of over 65% in size
Target sequence (P39748 whole entry, looked up): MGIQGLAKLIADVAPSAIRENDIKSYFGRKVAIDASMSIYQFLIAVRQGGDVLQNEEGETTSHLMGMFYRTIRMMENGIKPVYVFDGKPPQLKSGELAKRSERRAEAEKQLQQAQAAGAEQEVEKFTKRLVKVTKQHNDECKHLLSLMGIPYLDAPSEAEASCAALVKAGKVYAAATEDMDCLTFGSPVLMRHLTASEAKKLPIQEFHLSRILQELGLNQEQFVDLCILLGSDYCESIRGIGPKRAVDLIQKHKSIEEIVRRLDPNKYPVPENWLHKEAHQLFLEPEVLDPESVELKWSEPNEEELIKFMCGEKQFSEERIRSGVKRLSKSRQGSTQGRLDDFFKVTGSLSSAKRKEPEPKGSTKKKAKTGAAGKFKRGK
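Concentration–response screening of FEN1 (10 nM): 15 min compound preincubation at room temperature, reaction started with 50 nM substrate and read at 0 and 15 min. Corrected, normalized data were fitted by a four-parameter Hill equation.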
Pol kappa inh-1: inhibitors of human DNA polymerase kappa; Q9UBT6; purified Pol kappa, fluorescent DNA synthesis assay, 10 min; Potency, µM (top dose mostly 107 µM), for inactives: at the highest dose activity, negative = inhibition, hits mostly inhibitors; hit rate 0.53% among 400,000; AID 588579; also: potency is read from the fitted curve at half-maximal effect; % is scaled to controls: 0 for no effect and ±100 for the full control effect
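First, compounds were pin-transferred onto 10 nM Pol kappa. After 15 min at room temperature, substrate was added to 50 nM final. Fluorescence was then measured kinetically at 0 and 10 min.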
Pol eta inh-1: blocks human DNA polymerase eta activity; hit rate 1.2% among 390,000; recombinant Pol eta, fluorescent DNA replication assay; Q9Y253; Potency, µM (titrated, usually from 114 µM), for the others: at the top dose activity change, negative = inhibition, usual class: inhibitors; also: potency is read from the fitted curve at half-maximal effect; % is scaled to controls: 0 for no effect and ±100 for the full control effect
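Fluorescent replication assay: 50 nM final substrate added after a 15 min room-temperature compound preincubation with 10 nM enzyme. Signal taken at 0 min and again at 10 min.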
WRN helicase inh: blocks human WRN helicase; Q14191; WRN helicase unwinding, fluorescent forked duplex, kinetic; Potency, µM (top dose mostly 114 µM), without a hit: at the top dose activity change, negative = inhibition, actives largely listed as inhibitors; hit rate 0.46% among 360,000; AID 651768; also: potency is read from the fitted curve at half-maximal effect; % is scaled to controls: 0 for no effect and ±100 for the full control effect; nearly all actives have a fitted effect of over 55% in size
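Fluorescence dequenching readout, ex 525 nm/em 598 nm, kinetic mode: forked duplex DNA (100 nM final) with adjacent fluorophore and quencher unwound by WRN (20 nM final) with 2 mM ATP. Compound preincubation 15 min, room temperature.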
Pol iota inh: DNA polymerase iota (human) inhibition; Q9UNA4; Pol iota fluorescent replication assay, 10 min; Potency, µM (highest dose often 115 µM), without a hit: at the highest dose activity, negative = inhibition, hits mostly inhibitors; hit rate 1% among 390,000; AID 588590; also: potency is read from the fitted curve at half-maximal effect
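Fluorescent replication assay read twice, at 0 min and 10 min after adding 50 nM (final) substrate. Enzyme (10 nM) and compounds were first incubated 15 min at room temperature; enzyme-free buffer wells were negative controls.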
BAZ2B inh: confirmation of human BAZ2B bromodomain inhibitors; AID 588809; hit rate 100% among 25; Potency, µM, actives largely listed as inhibitors; AlphaScreen BAZ2B / biotin-H3K14Ac peptide displacement; shares compounds with Pol kappa inh-1; calls by dose curve
AlphaScreen ctr: AlphaScreen signal interference, BAZ2B hit counter-screen. shares compounds with Pol kappa inh-1. 25 tested, under 10 active. Potency, µM (series often up to 57.1 µM), without a hit: at the top dose activity change, negative = inhibition, hits mostly inhibitors. AlphaScreen biotin-His6 peptide bead counterscreen, signal decrease;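 active = clear concentration-dependent signal drop in the bead assay lacking the target, so a primary-screen artifact; inconclusive = weak, partial or single-dose response; inactive = no response, so a real primary hit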
TbPGK inh: blocks T. brucei phosphoglycerate kinase. shares compounds with Pol kappa inh-1. TbPGK coupled GAPDH assay, Kinase-Glo luminescence. Potency, µM (series often up to 57.5 µM), for inactives: at the highest dose activity change, negative = inhibition, actives largely listed as inhibitors. hit rate 79% among 500; also: potency is read from the fitted curve at half-maximal effect; % is scaled to controls: 0 for no effect and ±100 for the full control effect; nearly all actives have a fitted effect of over 65% in size
POLI cherry-pick: Inhibitors of human DNA polymerase iota, confirmation; shares compounds with Pol kappa inh-1; Pol iota primer extension, TAMRA/BHQ fluorescence; Potency, µM, most hits filed as inhibitors; hit rate 77% among 1,500; also: potency is read from the fitted curve at half-maximal effect
GALK inh confirm: galactokinase (human) inhibition, confirmation. shares compounds with Pol eta inh-1. purified GALK, Kinase-Glo ATP depletion luminescence. Potency, µM (highest dose often 115 µM), inactives show top-dose activity, negative = inhibition, most hits filed as inhibitors. hit rate 70% among 150. AID 2015
Target sequence (P51570 whole entry, looked up): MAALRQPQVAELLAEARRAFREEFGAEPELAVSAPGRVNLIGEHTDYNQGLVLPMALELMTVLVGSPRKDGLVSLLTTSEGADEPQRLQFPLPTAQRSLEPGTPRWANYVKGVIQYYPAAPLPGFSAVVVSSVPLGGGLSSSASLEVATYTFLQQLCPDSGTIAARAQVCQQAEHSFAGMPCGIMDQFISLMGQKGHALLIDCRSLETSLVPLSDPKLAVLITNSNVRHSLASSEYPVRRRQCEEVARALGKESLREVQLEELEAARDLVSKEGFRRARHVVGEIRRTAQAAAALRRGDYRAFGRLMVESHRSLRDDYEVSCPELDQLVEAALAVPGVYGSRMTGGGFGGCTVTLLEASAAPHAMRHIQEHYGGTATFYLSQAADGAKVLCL
Redox cycling: generates H2O2 by redox cycling, flagging GALK artifacts; AID 2035; Phenol red-HRP H2O2 redox cycling, absorbance 600 nm; shares compounds with Pol eta inh-1; Potency, µM (doses to about 115 µM), for inactives: top-dose activity change, negative = H2O2 signal, hits mostly inhibitors; hit rate 40% among 150
HEK293 tox: reduces HEK-293 cell viability in GALK counter-screen; shares compounds with Pol eta inh-1; HEK-293 viability, ATP luminescence (CellTiter-Glo), 24/48 h; Potency, µM (titrated, usually from 46.1 µM), for inactives: at the highest dose activity change, negative = cytotoxicity, actives largely listed as inhibitors; hit rate 10% among 170; AID 2547; also: potency is read from the fitted curve at half-maximal effect; % is scaled to controls: 0 for no effect and ±100 for the full control effect
Pol kappa inh-2: Pol kappa (human) inhibition, cherry-pick confirmation; hit rate 76% among 920; Potency, µM, most hits filed as inhibitors; shares compounds with Pol eta inh-1; purified Pol-kappa, fluorescent strand-displacement substrate; also: potency is read from the fitted curve at half-maximal effect
Pol eta inh-2: Pol eta (human) inhibition, cherry-pick confirmation | Potency, µM, usual class: inhibitors | shares compounds with Pol eta inh-1 | hit rate 64% among 2,600 | Pol eta primer extension, TAMRA/BHQ fluorescence, 10 min; also: potency is read from the fitted curve at half-maximal effect
The depositor's hits bear a star; ? = inconclusive; . = no result given; ! = repeats disagree; [ ] = remark or other dose. An excerpt weighted towards active compounds, which were near 2.4% of everything screened. Unless noted, calls follow the shape of the dose curve; as a rule, active = well fitted curve in the direction sought with a large enough effect; inconclusive = small, poorly fitted or top-dose-only effect, or another doubt; inactive = no such curve, though single readings can be large; an effect the other way counts as inactive or inconclusive.

SMILES	POLB inh	FEN1 inhibitor	Pol kappa inh-1	Pol eta inh-1	WRN helicase inh	Pol iota inh	POLI cherry-pick	Pol eta inh-2	others
Cc1cc(/C=C2\C(=O)NC(=O)N(c3cccc(F)c3)C2=O)c(C)n1-c1cc(C(=O)O)cc(C(=O)O)c1	22µM*	?	50µM*	10µM*	?	16µM*	?	21*
Cc1cc(C)cc(N2C(=O)NC(=O)/C(=C\c3cccn3-c3ccccc3)C2=O)c1	-3%	4%	-17%	-5%	?	?	.	.
O=c1[nH]c(O)c(N=Nc2ccc(S(=O)(=O)N3CCOCC3)cc2)c(=O)[nH]1	?	-4%	-13%	-24%	-10%	-13%	.	.
CC(N)[C@H](O)c1ccc(O)c(O)c1 (stereo not given in full)	1.8µM*	14µM*	3µM*	3.2µM*	.	2.5µM*	15*	38*
CCCN1CCC[C@@H]2Cc3n[nH]cc3C[C@H]21	14%[57.1 µM]	.	.	-4%[57.1 µM]	.	-3%[58.9 µM]	.	.
O=C1NC(=O)N(Cc2ccco2)C(=O)/C1=C/c1cccn1CCOc1ccccc1Cl	25µM*	-9%	?	14µM*	?	11µM*	67*	30*	Pol kappa inh-2=60*
COc1ccc(S(=O)(=O)Nc2ccccc2OC)cc1N=Nc1c(O)[nH]c(=S)[nH]c1=O	.	-20%	?	22µM*	?	?	42*	?	Pol kappa inh-2=42*
COc1cc(/C=C/c2nc3ccccc3c(=O)n2-c2ccccc2O)ccc1O	-5%	-15%	-5%	-25%	-11%	118%	.	.
CCN(CC)c1ccc(/C=C2\C(=O)NC(=O)N(CC3CCCO3)C2=O)cc1 (stereo not given)	22%	?	-10%	2%	-35%	-3%	.	.
C=C(C)C(=O)Nc1cccc(C2=NOC3(C2)C[C@@H](C(N)=O)N(C(=O)/C(C)=C/C)C3)c1 (stereo not given in full)	1.4µM*	-20%	20µM*	2.5µM*	?	35µM*	30*	6.7*	BAZ2B inh=4*;AlphaScreen ctr=-10%;TbPGK inh=?;Pol kappa inh-2=8.4*
CCc1ccccc1N1C(=O)/C(=C/c2ccc(N3CCN(C)CC3)o2)C(=O)NC1=S	10%	?	25µM*	8.9µM*	50µM*	11µM*	60*	9.5*
CCCCCCCCCCCC[N+](C)(C)CCOc1ccccc1	.	.	-18%[60.1 µM]	.	.	.	.	.
C=CCN1C(=O)NC(=O)/C(=C/c2ccoc2)C1=O	28µM*	?	45µM*	10µM*	50µM*	20µM*	21*	17*
Cn1ncnc2c(=O)n(C)c(=O)nc1-2	?	13%	5%	0.71µM*	-4%[11.6 µM]	-72%	5.3*	5.4*	TbPGK inh=1.5µM*;GALK inh confirm=1.1µM*;Redox cycling=0.6µM*;HEK293 tox=3.1µM*
C#CCN1C(C)=C(C(=O)CCO)[C@@H](c2cccc(-n3oo3)c2)C(C(=O)OC)=C1C	.	.	-11%[19.4 µM]	.	.	.	.	.
CN1CC[C@]2(C)c3cc(O)ccc3N(C)[C@@H]12	.	.	-3%[12 µM]	.	.	.	.	.
CC(=O)Nc1ccc(N=Cc2c(O)n(Cc3ccco3)c(=O)[nH]c2=O)cc1	25µM*	-33%	?	?	?	45µM*	60*	76*	Pol kappa inh-2=?
COc1cc(/C=C2/C(=O)NC(=O)N(c3ccccc3)C2=O)ccc1O	2%	3%	3%	10%	?	17%	.	.
NCC(=O)c1ccc2ccccc2c1	.	5%	1%	.	.	15%	.	.
CCCCn1c(NC(=O)c2ccc(Br)o2)c(C(=O)OCC)c2nc3ccccc3nc21	?	-16%	-10%	22µM*	?	?	42*	19*
CCC1CN2CCC1CC2C(O)c1ccnc2ccc(OC)cc12 (stereo not given)	.	.	-3%[60.1 µM]	.	.	.	.	.
CC(C)c1ccc(N2C(=O)NC(=O)/C(=C/C=C/c3ccco3)C2=O)cc1	32µM*	?	40µM*	11µM*	50µM*	13µM*	75*	30*
COC[C@H]([C@@H](O)[C@@H](O)C(=O)NCC[C@@H](C)c1nc(/C=C/C[C@H]2OC3(C[C@H](O)[C@H]2C)OC([C@@H](C[C@@H](O)[C@@H](C)[C@@H](O)[C@@H](C)/C=C(C)/C(C)=C/C=C/C(C)=C\C#N)OC)[C@@H](OP(=O)(O)O)C3(C)C)co1)N(C)C (stereo not given in full)	.	.	8%[19.4 µM]	.	.	.	.	.
NN=C1C(Cl)=C(Cl)C(Cl)=C1Cl	.	.	.	?	-20%[11.6 µM]	.	67*	?	Pol kappa inh-2=?
COc1ccc(N2C(=O)/C(=C/c3ccc(C)o3)C(=O)NC2=S)c(OC)c1	40µM*	?	50µM*	10µM*	?	11µM*	47*	17*	Pol kappa inh-2=3.4*
CCc1ccc(N2C(=O)NC(=O)/C(=C\C=C\c3ccco3)C2=O)cc1	?	22µM*	35µM*	20µM*	?	7.1µM*	38*	30*	Pol kappa inh-2=15*
